Reference: PubChem BioAssay (NCATS)
Records with an inconclusive call do not appear. The source made the active and inactive calls. Unless noted, calls follow the shape of the dose curve; as a rule, active = well fitted curve in the direction sought with a large enough effect; inconclusive = small, poorly fitted or top-dose-only effect, or another doubt; inactive = no such curve, though single readings can be large; an effect the other way counts as inactive or inconclusive.

System: not listed separately
Experiment: Cell Viability - LYMP1-002 - Assay at 24 hr (AID 993); also: potency is read from the fitted curve at half-maximal effect; as to activity change, negative = cytotoxicity: % is scaled to controls: 0 for no effect and ±100 for the full control effect
Conditions: LYMP1-002 lymphoblastoid cells viability; series mostly up to 92.2 µM; activity change, negative = cytotoxicity: at the top concentration
How it was run: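 Viability was judged from intracellular ATP using a luciferase read-out, following a 24-hour compound incubation at 37 C of lymphoblastoid cells seeded at 2500 per well. Concentration-response data were fitted to the Hill equation for AC50.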

SMILES | Potency | activity change, negative = cytotoxicity
Clc1ccc(C(c2ccc(Cl)cc2)C(Cl)(Cl)Cl)cc1 | 50.1 µM (active) | –
CCOC(=O)CC(SP(=S)(OC)OC)C(=O)OCC (stereo unspecified) | – | 6.34% (inactive)
C[C@]1(O)CC[C@H]2[C@@H]3CCC4=CC(=O)CC[C@]4(C)[C@@]3(F)[C@@H](O)C[C@@]21C | – | 1.59% (inactive)
CCC(C)(C)c1ccc(O)cc1 | – | -0.524% (inactive)
Nc1ccccc1 | – | 6.82% (inactive)
Nc1ccccc1C(=O)O | – | 6.1% (inactive)
CCCC(C)(COC(N)=O)COC(N)=O | – | -0.439% (inactive)
CN1C[C@H](C(=O)N[C@]2(C)O[C@@]3(O)[C@@H]4CCCN4C(=O)[C@H](Cc4ccccc4)N3C2=O)C=C2c3cccc4[nH]cc(c34)C[C@H]21 | – | -21.3% (inactive)
CC(C)NC(C)C | – | 2.14% (inactive)

System: not listed separately
Experiment: Cell Viability - LYMP1-002 - Assay at 40 hr (AID 994);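 also: 0% = DMSO only and full inhibition = 92 µM tetraoctylammonium bromide; nearly all actives have a fitted effect of over 60% in size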
Conditions: LYMP1-002 lymphoblastoid cell viability; series mostly up to 92.2 µM; viability change, negative = cytotoxic: at the top concentration
How it was run: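 Concentration-dependent ATP loss after 40 hr treatment at 37 C defined toxicity; AC50 values were obtained by fitting the standard Hill equation.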

SMILES | viability change, negative = cytotoxic
Clc1ccc(C(c2ccc(Cl)cc2)C(Cl)(Cl)Cl)cc1 | -8.23% (inactive)
CCOC(=O)CC(SP(=S)(OC)OC)C(=O)OCC (stereo unspecified) | -8.75% (inactive)
C[C@]1(O)CC[C@H]2[C@@H]3CCC4=CC(=O)CC[C@]4(C)[C@@]3(F)[C@@H](O)C[C@@]21C | -8% (inactive)
CCC(C)(C)c1ccc(O)cc1 | -6.15% (inactive)
Nc1ccccc1 | -1.32% (inactive)
Nc1ccccc1C(=O)O | -6.78% (inactive)
CCCC(C)(COC(N)=O)COC(N)=O | 3.5% (inactive)
CN1C[C@H](C(=O)N[C@]2(C)O[C@@]3(O)[C@@H]4CCCN4C(=O)[C@H](Cc4ccccc4)N3C2=O)C=C2c3cccc4[nH]cc(c34)C[C@H]21 | -27.3% (inactive)
CC(C)NC(C)C | 0.441% (inactive)

Molecular target: Alpha-galactosidase (Coffea arabica) (UniProt Q42656)
Experiment: Counterscreen for Glucocerebrosidase Inhibitors: qHTS Assay for Coffee Bean alpha-Galactosidase at pH 5.9 (AID 998);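 also: plate controls were uninhibited enzyme for no effect and no-enzyme basal signal for full effect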
Conditions: coffee bean alpha-galactosidase enzyme assay; series mostly up to 76.9 µM; activity, negative = inhibition: at the top concentration
How it was run: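 Fluorogenic 4-MU substrate hydrolysis, 80 uM substrate and 2 nM coffee bean alpha-galactosidase, pH 5.9 citrate buffer, 20 min at room temperature, then NaOH/glycine stop. Titration 0.7 nM–77 uM, normalized to no-enzyme and enzyme controls, AC50 via Hill equation.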

Sequence of Alpha-galactosidase (Coffea arabica) (Q42656 whole entry, looked up): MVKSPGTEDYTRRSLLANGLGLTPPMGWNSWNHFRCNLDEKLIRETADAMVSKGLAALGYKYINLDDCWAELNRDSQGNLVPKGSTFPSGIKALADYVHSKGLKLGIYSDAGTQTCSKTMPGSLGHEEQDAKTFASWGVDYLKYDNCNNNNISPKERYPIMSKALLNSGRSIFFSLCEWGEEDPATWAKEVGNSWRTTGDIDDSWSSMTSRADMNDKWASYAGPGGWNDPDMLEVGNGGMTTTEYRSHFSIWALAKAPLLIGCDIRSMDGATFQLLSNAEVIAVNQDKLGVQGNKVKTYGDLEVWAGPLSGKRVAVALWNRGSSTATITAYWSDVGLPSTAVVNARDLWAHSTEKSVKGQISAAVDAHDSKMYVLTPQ

SMILES | activity, negative = inhibition | outcome
FC(F)(F)c1ccccc1-n1ccnc1 | -1.38% (inactive) | –
CCOC(=O)c1cnc2c(cnn2CC)c1NN=C(C)C | 0.507% (inactive) | –
CCN(CC)CCNC(=O)c1ccc(N)cc1 | 2% (inactive) | –
CC(=O)O[C@H]1C(=O)[C@@]2(C)[C@H]([C@H](OC(=O)c3ccccc3)[C@]3(O)C[C@H](OC(=O)[C@H](O)[C@@H](NC(=O)c4ccccc4)c4ccccc4)C(C)=C1C3(C)C)[C@]1(OC(C)=O)CO[C@@H]1C[C@@H]2O | -11.7% (inactive) | –
CC(=O)OCC(=O)[C@@]1(O)CC[C@H]2[C@@H]3CCC4=CC(=O)CC[C@]4(C)[C@H]3C(=O)C[C@@]21C | 1.17% (inactive) | –
O=C(O)CCCCCCCC(=O)O | 0.277% (inactive) | –
N[C@@H](COP(=O)(O)O)C(=O)O | -0.521% (inactive) | –
CC(C)C(=O)c1c(C(C)C)nn2ccccc12 | 1.53% (inactive) | –
NCCS(=O)(=O)O | 0.726% (inactive) | –
O=C(O)CN(CCN(CC(=O)O)CC(=O)O)CCN(CC(=O)O)CC(=O)O | -0.432% (inactive) | –
O=c1c(-c2ccc(O)cc2)coc2cc(O)cc(O)c12 | 2.13% (inactive) | –
CN1CCN(CCC=C2c3ccccc3Sc3ccc(S(=O)(=O)N(C)C)cc32)CC1 | -0.516% (inactive) | –
NCCCNCCSP(=O)(O)O | 1.7% (inactive) | –
CC(=O)Oc1cc(C(C)C)c(OCCN(C)C)cc1C | -0.373% (inactive) | –
CC(C)NNC(=O)c1ccncc1 | -2.28% (inactive) | –
CNCCC=C1c2ccccc2CCc2ccccc21 | -2.05% (inactive) | –
C[N+](C)(C)CCCCCC[N+](C)(C)C | – | inactive
CN1C(C(=O)Nc2ccccn2)=C(O)c2ccccc2S1(=O)=O | -3.18% (inactive) | –
Nc1ccc(S(=O)(=O)Nc2ccnn2-c2ccccc2)cc1 | 0.328% (inactive) | –
CN1CCN(CC(=O)N2c3ccccc3C(=O)Nc3cccnc32)CC1 | -0.865% (inactive) | –
CCCCCCCCCCCCCCCC(=O)NCCO | -3.45% (inactive) | –
Cc1nc2c([nH]1)c(=O)n(C)c(=O)n2Cc1ccco1 | -1.62% (inactive) | –
CN(C)CCOC(=O)COc1ccc(Cl)cc1 | -0.36% (inactive) | –
CNC[C@H](O)c1cccc(O)c1 | 2.23% (inactive) | –
CC(C)Cc1ccc(C(C)C(=O)O)cc1 (stereo unspecified) | 3.72% (inactive) | –
CCN(CC)C(=O)c1ccc(O)c(OC)c1 | 1.43% (inactive) | –

System: not listed separately
Experiment: qHTS Assay for Identification of Small Molecule Inducers of Hypoxia Response (AID 2120; active = well fitted curve in the direction sought with a large enough effect in the signal ratio, with a control signal flat, not every such curve was filed as active; the % refers to the signal ratio; also: 0% is about no effect)
Conditions: hypoxia response reporter cells, beta-lactamase ratio readout; series mostly up to 104 µM; activation: at the top concentration
How it was run: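 HRE-bla ME-180, 2500 cells/well, 0.5% dialyzed FBS medium; cpd titration, 17 h 37 degrees C; CCF4 2.5 h RT; Ex 405, Em 460/530 ratio -> %Activity, AC50.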

SMILES | activation
CCOC(=O)CC(SP(=S)(OC)OC)C(=O)OCC (stereo unspecified) | 0.691% (inactive)
C[C@]1(O)CC[C@H]2[C@@H]3CCC4=CC(=O)CC[C@]4(C)[C@@]3(F)[C@@H](O)C[C@@]21C | -0.0601% (inactive)
CCC(C)(C)c1ccc(O)cc1 | -0.116% (inactive)
Nc1ccccc1 | -0.0093% (inactive)
Nc1ccccc1C(=O)O | 0.546% (inactive)
CCCC(C)(COC(N)=O)COC(N)=O | 0.76% (inactive)
CC(C)NC(C)C | 0.6% (inactive)
